Experimental data published in PubChem BioAssay (NCI).
Compounds without any hit were thinned out: in the full panel of roughly 83,000, 20% have a hit.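 96-well plates, one dose, 48 hours. Percent growth reported; active if below 10.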 Values without a mark were called inactive. Activity calls are given as the source filed them.

What was measured:
Test in all cases: NCI-60 one-dose screen, 48 h (100 = growth as untreated, 0 = no growth, -100 = all killed)
[1] = test system: NCI-H23 lung; details: 10 µM unless noted
[2] = test system: NCI-H226 lung; details: 10 µM unless noted
[3] = test system: NCI-H322M lung; details: 10 µM unless noted
[4] = test system: HOP-62 NSCLC; details: 10 µM unless noted
[5] = test system: NCI-H460 lung; details: 10 µM unless noted
[6] = test system: HOP-92 NSCLC; details: 10 µM
[7] = test system: NCI-H522 lung; details: 10 µM unless noted
[8] = test system: A549/ATCC NSCLC; details: 10 µM unless noted
[9] = test system: 786-0 renal; details: 10 µM unless noted
[10] = test system: COLO 205 colon; details: 10 µM unless noted
[11] = test system: DU-145 prostate; details: 10 µM unless noted
[12] = test system: K-562 leukemia; details: 10 µM unless noted
[13] = test system: MALME-3M melanoma; details: 10 µM unless noted
[14] = test system: MDA-MB-231 breast; details: 10 µM unless noted
[15] = test system: SF-268 CNS; details: 10 µM unless noted
[16] = test system: SF-295 CNS; details: 10 µM unless noted
[17] = test system: SF-539 CNS; details: 10 µM unless noted
[18] = test system: UACC-257 melanoma; details: 10 µM unless noted

| Structure (SMILES) | growth [1] | growth [2] | growth [3] | growth [4] | growth [5] | growth [6] | growth [7] | growth [8] | growth [9] | growth [10] | growth [11] | growth [12] | growth [13] | growth [14] | growth [15] | growth [16] | growth [17] | growth [18] |
| --- | --- | --- | --- | --- | --- | --- | --- | --- | --- | --- | --- | --- | --- | --- | --- | --- | --- | --- |
| O=C(NNc1nc2cc(F)ccc2n2c(CN3CCCC3)ccc12)c1cnccn1 | 26.3% | 18.2% | 27.1% | 17.6% | 2.93% (active) | 18.2% | -3.33% (active) | 13.6% | 12.7% | 7.69% (active) | 17.2% | 11.1% | 37.4% | 31.4% | 22.1% | 6.2% (active) | 1.5% (active) | 0.872% (active) |
| COc1ccc(C(=O)c2c(N)c(C#N)cn2-c2ccccc2OC)cc1 | 32.8% | 60.5% | 75.2% | 56.3% | 17.4% | 52.5% | -1.29% (active) | 53.4% | 43.7% | 38.5% | 52.4% | 13.3% | 42% | 48.6% | 44.1% | 8.45% (active) | 12.4% | 66.9% |
| CCN(CC)c1ccc2c(c1)Oc1nc(N)c(C#N)c(N)c1C2Sc1ccc(C)cc1 (stereo unspecified) | -90% (active) | -54.6% (active) | -92.7% (active) | -71% (active) | -40.4% (active) | -93.9% (active) | -75.6% (active) | -56.9% (active) | -92.6% (active) | -53.6% (active) | -95.5% (active) | 0.301% (active) | -92.9% (active) | -87.3% (active) | -52.7% (active) | -93.3% (active) | -97.8% (active) | -74.2% (active) |
| O=C(CNc1nc(-c2cccc([N+](=O)[O-])c2)cs1)Nc1cccc(Cl)c1 | 96% | 99.4% | 101% | 96.6% | 113% | 104% | 98.3% | 108% | 105% | 112% | 112% | 97.1% | 104% | 101% | 99.7% | 102% | 101% | 118% |
| N#Cc1cnc2ccc(-c3cnc(N)nc3)cc2c1N1CCc2cc(F)c(Cl)cc21 | 9.66% (active) | 9.54% (active) | 10% | 2.88% (active) | 7.28% (active) | -19% (active) | 10.4% | 4.58% (active) | 3.11% (active) | 6.97% (active) | 13.3% | 12% | -11.6% (active) | 14.9% | 5.13% (active) | -8.96% (active) | -12.5% (active) | 8.92% (active) |
| O=C1[C@H]2Cc3c([nH]c4ccccc34)[C@@H](c3c(Cl)cccc3Cl)N2C(=O)CN1C1CCN(CC2CCCCC2)CC1 | 94.5% | 86.1% | 94.7% | 93.3% | 63.6% | 54.9% | 101% | 94.3% | 83.2% | 105% | 48.9% | 9.76% (active) | 85.5% | 75% | 84.4% | 105% | 95.4% | 110% |
| CCC1=Cc2cc(OC)ccc2OC12C=Cc1cc(OC)ccc1O2 (stereo unspecified) | 17% | 65.4% | 50.2% | 64.3% | 4.15% (active) | 57.3% | -23.9% (active) | 26.5% | 37.3% | -6.28% (active) | 19.9% | 12.6% | 58.4% | 34.9% | 39.2% | 15.7% | -23.7% (active) | 79.6% |
